According to PubChem BioAssay (NCATS):
Inconclusive results are not listed. Activity calls are given as the source filed them. Unless noted, calls come from the whole dose curve; as a rule, active = well fitted curve in the direction sought with a large enough effect; inconclusive = small, poorly fitted or top-dose-only effect, or another doubt; inactive = no such curve, though single readings can be large; an effect the other way counts as inactive or inconclusive.

Key:
[1] = molecular target: Estrogen receptor (Homo sapiens) (UniProt P03372); test: qHTS assay for small molecule antagonists of estrogen receptor alpha signaling (AID 588513; active = well fitted curve in the direction sought with a large enough effect in the signal ratio, with a control signal flat, not every such curve was filed as active; the % refers to the signal ratio; note: % is set by controls: 0 for no effect and ±100 for the full control effect)
Chain of Estrogen receptor (Homo sapiens) (P03372 whole entry, looked up): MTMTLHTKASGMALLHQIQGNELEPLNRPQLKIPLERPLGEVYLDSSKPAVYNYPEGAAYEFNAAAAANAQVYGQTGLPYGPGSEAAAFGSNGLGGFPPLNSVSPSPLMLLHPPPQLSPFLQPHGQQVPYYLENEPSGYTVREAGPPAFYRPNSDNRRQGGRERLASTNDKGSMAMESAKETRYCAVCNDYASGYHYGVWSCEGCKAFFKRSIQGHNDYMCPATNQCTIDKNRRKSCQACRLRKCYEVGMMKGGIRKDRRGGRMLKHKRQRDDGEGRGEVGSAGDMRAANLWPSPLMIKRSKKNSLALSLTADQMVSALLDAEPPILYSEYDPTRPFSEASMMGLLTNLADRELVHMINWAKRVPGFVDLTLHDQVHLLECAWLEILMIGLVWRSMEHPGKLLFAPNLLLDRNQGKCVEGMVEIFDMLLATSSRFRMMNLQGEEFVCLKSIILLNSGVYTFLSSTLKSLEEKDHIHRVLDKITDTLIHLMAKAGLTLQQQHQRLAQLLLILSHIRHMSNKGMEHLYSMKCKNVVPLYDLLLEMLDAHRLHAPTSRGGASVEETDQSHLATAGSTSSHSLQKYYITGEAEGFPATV
Outline: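 Fluorescence from CCF4 substrate after 2 h at room temperature gave reporter activity; cells had been exposed to compound and 0.5nM 17-beta-estradiol for 18 h at 37 C. Hill-equation fitting yielded IC50 and maximal response.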

[2] = molecular target: Peroxisome proliferator-activated receptor gamma (Homo sapiens) (UniProt P37231); test: qHTS assay for small molecule agonists of peroxisome proliferator-activated receptor gamma signaling (AID 588536; active = well fitted curve in the direction sought with a large enough effect in the signal ratio, with a control signal flat, not every such curve was filed as active; the % refers to the signal ratio;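 note: 0% = DMSO basal wells and 100% = rosiglitazone at 2 µM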)
Chain of Peroxisome proliferator-activated receptor gamma (Homo sapiens) (P37231 whole entry, looked up): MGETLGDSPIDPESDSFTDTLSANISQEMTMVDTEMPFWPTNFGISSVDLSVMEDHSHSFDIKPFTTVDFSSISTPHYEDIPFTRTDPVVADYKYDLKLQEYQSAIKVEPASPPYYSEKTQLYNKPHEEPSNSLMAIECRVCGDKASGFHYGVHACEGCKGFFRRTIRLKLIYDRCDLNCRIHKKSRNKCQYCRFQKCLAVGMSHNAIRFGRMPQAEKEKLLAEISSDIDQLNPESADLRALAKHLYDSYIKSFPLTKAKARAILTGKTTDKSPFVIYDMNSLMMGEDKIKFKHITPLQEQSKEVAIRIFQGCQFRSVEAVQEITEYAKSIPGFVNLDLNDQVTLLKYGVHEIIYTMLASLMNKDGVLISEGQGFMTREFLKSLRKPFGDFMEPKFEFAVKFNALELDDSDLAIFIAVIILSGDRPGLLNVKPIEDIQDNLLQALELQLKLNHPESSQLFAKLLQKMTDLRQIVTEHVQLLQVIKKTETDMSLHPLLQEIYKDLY
Outline: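 PPAR-gamma-UAS-bla HEK293 cells in medium with 1% charcoal/dextran-treated FBS were exposed to compounds for 16 h at 37 C. Beta-lactamase activity was read with CCF4 substrate (405 nm excitation, 460/530 nm emission).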

[3] = molecular target: Peroxisome proliferator-activated receptor gamma (Homo sapiens) (UniProt P37231); test: qHTS assay for small molecule antagonists of peroxisome proliferator-activated receptor gamma signaling (AID 588537; active = well fitted inhibition curve with a large enough effect in the signal ratio, with a control signal flat, not every such curve was filed as active; the % refers to the signal ratio;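 note: reporter cells co-stimulated with 50 nM rosiglitazone agonist during compound treatment; % of control where 0% means no effect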)
Outline: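 Inhibitors of agonist-stimulated UAS-bla reporter activity were sought in HEK293 cells; rosiglitazone (50 nM) defined full signal and DMSO baseline. Curves fitted to Hill model gave IC50 and efficacy.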

[4] = molecular target: Vitamin D3 receptor (Homo sapiens) (UniProt P11473); test: qHTS assay for small molecule agonists of vitamin D receptor signaling (AID 588543; calls by dose curve;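 note: 0% = DMSO basal and 100% = reference agonist control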)
Chain of Vitamin D3 receptor (Homo sapiens) (P11473 whole entry, looked up): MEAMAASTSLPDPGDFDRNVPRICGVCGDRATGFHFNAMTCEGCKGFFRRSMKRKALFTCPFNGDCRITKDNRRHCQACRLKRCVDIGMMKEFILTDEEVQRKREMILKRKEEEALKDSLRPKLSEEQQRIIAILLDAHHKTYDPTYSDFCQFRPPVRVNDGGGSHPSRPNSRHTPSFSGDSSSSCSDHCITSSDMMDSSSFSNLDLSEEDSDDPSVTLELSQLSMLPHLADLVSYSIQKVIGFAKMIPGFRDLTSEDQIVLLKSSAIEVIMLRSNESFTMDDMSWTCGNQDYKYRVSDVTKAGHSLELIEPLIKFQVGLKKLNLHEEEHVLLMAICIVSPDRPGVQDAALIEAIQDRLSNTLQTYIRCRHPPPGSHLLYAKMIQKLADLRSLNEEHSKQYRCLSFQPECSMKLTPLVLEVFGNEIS
Outline: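 Reporter cells (HEK293T, VDR-UAS-bla) were seeded in medium with 2% charcoal-stripped serum and incubated 5 h, then compounds in concentration series were added for 16 h at 37 °C. Stimulation was scaled between DMSO basal and 50 nM 1α,25-dihydroxyvitamin D3.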

[5] = molecular target: Thyroid hormone receptor beta (Homo sapiens) (UniProt P10828); test: qHTS assay for small molecule agonists of thyroid hormone receptor beta signaling (AID 588545; calls by dose curve)
Chain of Thyroid hormone receptor beta (Homo sapiens) (P10828 whole entry, looked up): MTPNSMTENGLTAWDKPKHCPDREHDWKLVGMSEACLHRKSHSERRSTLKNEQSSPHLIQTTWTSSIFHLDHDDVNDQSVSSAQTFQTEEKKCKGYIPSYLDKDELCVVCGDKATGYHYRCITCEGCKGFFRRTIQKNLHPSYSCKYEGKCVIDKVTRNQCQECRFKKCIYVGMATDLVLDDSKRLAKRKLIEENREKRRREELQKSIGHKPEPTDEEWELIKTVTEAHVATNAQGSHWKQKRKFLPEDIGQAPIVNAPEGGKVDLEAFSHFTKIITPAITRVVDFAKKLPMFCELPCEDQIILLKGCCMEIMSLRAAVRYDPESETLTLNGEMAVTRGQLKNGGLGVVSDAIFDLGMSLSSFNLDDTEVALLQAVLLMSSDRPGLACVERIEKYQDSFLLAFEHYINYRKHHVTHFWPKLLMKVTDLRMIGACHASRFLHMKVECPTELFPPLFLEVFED
Outline: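 In this cell-based screen, titrated compounds act on HEK 293 cells held in medium with 2% charcoal/dextran FBS, NEAA and pyruvate for 18 hrs at 37 C. Responses are expressed relative to T3 (10 nM) as 100% and basal DMSO as 0%.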

[6] = qHTS assay for small molecule antagonists of retinoid X receptor alpha signaling (AID 588546; active = well fitted inhibition curve with a large enough effect in the signal ratio, with a control signal flat, not every such curve was filed as active; the % refers to the signal ratio;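 note: cells stimulated with 9-cis-retinoic acid as agonist; % is set by controls: 0 for no effect and ±100 for the full control effect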); settings: HEK293T RXRa-UAS-bla, beta-lactamase ratio, antagonist mode; measured here: W530 green channel, cytotoxicity proxy
Outline: (§1)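 Beta-lactamase reporter inhibition, read as CCF4 fluorescence ratio (ex 405, em 460/530 nm) after 2 h at RT. HEK293T UAS-bla cells, 2500/well, were stimulated with 9-cis-RA at 500 or 100 nM final alongside test compound for 18 h at 37 C.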

[7] = molecular target: Retinoic acid receptor RXR-alpha (Homo sapiens) (UniProt P19793); test: as above; settings: HEK293T RXRa-UAS-bla, beta-lactamase ratio, antagonist mode
Chain of Retinoic acid receptor RXR-alpha (Homo sapiens) (P19793 whole entry, looked up): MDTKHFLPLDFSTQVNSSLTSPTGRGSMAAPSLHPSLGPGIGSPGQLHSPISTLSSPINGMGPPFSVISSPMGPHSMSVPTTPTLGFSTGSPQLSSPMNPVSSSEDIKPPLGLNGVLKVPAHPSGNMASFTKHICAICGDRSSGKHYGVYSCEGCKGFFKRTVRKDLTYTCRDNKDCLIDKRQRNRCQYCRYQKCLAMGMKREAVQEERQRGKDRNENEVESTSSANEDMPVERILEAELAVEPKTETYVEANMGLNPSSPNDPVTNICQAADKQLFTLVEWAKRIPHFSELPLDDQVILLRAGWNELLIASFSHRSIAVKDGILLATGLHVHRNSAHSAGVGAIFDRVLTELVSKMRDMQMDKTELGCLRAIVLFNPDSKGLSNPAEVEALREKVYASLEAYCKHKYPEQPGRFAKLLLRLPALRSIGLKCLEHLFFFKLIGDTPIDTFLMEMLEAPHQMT
Outline: as §1

[8] = molecular target: Thyroid hormone receptor beta (Homo sapiens) (UniProt P10828); test: qHTS assay for small molecule antagonists of thyroid hormone receptor beta signaling (AID 588547; active = well fitted inhibition curve with a large enough effect in the signal ratio, with a control signal flat, not every such curve was filed as active; the % refers to the signal ratio;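 note: cells stimulated with 0.4 nM T3 agonist during compound exposure; series mostly up to about 77 µM; % is set by controls: 0 for no effect and ±100 for the full control effect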); settings: TR-UAS-bla HEK293, beta-lactamase ratio, antagonist mode, 18 h
Outline: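 Inhibition of T3-driven (0.4nM final) beta-lactamase reporter activity was measured over 0.59 nM to 92 uM compound after 18 h at 37 C. The cells were GripTite HEK293 TR-UAS-bla in charcoal/dextran-stripped serum, with CCF4 ratio read-out and IC50 from Hill fits.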

[9] = qHTS assay for small molecule activators of the nuclear factor-kappa B (NF-kB) signaling pathway (AID 651749; active = well fitted activation curve with a large enough effect in the signal ratio; the % refers to the signal ratio; note: series mostly up to about 77 µM; % of control where 0% means no effect); settings: NF-kB-bla ME-180 cells, beta-lactamase FRET ratio, 16 h; activation: stronger effect = higher value
Outline: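 Stably transfected ME-180 line; NF-kB response element upstream of beta-lactamase. Treatment: compound or DMSO, 16 hr. Detection: fluorescent FRET substrate.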

[10] = qHTS assay for environmental chemicals that activate the Aryl hydrocarbon Receptor (AhR) signaling pathway (AID 651777); settings: 1A2-DRE human hepatoma cells, luciferase, 24 h; activation: stronger effect = higher value; note: % of control where 0% means no effect; nearly all actives have a fitted effect of over 15% in size
Outline: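 Stable CYP1A2 promoter/DRE-luciferase human hepatoma line treated 24 hr; One-Glo luminescence, 30 min RT.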

[11] = molecular target: Peroxisome proliferator-activated receptor alpha (Homo sapiens) (UniProt Q07869); test: qHTS assay for small molecule agonists of the peroxisome proliferator-activated receptor alpha (PPARalpha) signaling pathway (AID 651778); settings: PathHunter PPARalpha complementation, chemiluminescence, 6 h; max response: stronger effect = higher value; note: % of control where 0% means no effect
Chain of Peroxisome proliferator-activated receptor alpha (Homo sapiens) (Q07869 whole entry, looked up): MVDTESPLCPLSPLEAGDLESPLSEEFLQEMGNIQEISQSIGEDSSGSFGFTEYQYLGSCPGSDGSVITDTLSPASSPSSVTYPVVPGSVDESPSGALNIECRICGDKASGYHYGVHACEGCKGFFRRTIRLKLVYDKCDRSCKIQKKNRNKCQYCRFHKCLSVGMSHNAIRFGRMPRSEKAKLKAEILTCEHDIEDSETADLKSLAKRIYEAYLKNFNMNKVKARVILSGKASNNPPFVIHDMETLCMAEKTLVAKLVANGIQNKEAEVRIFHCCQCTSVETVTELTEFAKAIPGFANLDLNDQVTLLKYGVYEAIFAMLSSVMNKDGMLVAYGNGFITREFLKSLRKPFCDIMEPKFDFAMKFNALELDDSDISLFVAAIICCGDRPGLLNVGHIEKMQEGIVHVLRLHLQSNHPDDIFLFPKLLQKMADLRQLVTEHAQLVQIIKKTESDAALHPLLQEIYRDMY
Outline: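 Chemiluminescence from complemented enzyme reported PPARalpha activation in cells after 6 hr of compound treatment at 37 C. The detection reagent was incubated for 60 min at room temperature, and compounds were scored as agonists.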

[12] = qHTS assay for small molecule agonists of the antioxidant response element (ARE) signaling pathway measured by Nrf2-dependant transcriptional activity - cell viability counter screen (AID 720653; active = well fitted curve in the direction sought with a large enough effect in the repeat runs; an effect the other way counts as inactive or inconclusive; note: % is set by controls: 0 for no effect and ±100 for the full control effect); settings: ARE-bla HepG2 viability, CellTiter-Glo ATP luminescence, 16 h; max response: stronger effect = lower value
Outline: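 Cytotoxicity counter screen: intracellular ATP quantified by CellTiter-Glo luminescence in the same ARE-bla HepG2 plates, after 16 h compound exposure and a 2 h beta-lactamase substrate step.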

[13] = qHTS assay for cell viability of HEK293 cells (AID 743288); settings: ATP luminescence (CellTiter-Glo), 18 h; max response: stronger effect = lower value; note: % is set by controls: 0 for no effect and ±100 for the full control effect; nearly all actives have a fitted effect of over 50% in size
Outline: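 HEK293 parental, 2,000 cells/well; ≥5 h pre-incubation 37 C; pintool compound addition; 18 h, 37 C; CellTiter-Glo 30 min RT; luminescence read.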

[14] = qHTS assay for cell viability of the p53RE-bla HCT-116 cell line (AID 743292); note: % is set by controls: 0 for no effect and ±100 for the full control effect; nearly all actives have a fitted effect of over 55% in size
Outline: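 Readout: CellTiter-Glo luminescence after 30 min RT. Treatment: compounds in DMSO, 16 h, 37 C. Cells: CellSensor p53RE-bla HCT-116, 4,000/well, preincubated 5 h.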

[15] = qHTS assay for small molecule activators of the human pregnane X receptor (PXR) signaling pathway (AID 720659; call rule not given here; note: 0% is about no effect)
[16] = qHTS assay for small molecule agonists of retinoid X receptor alpha signaling (AID 588544; calls by dose curve;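 for activation: 0% = DMSO basal wells and 100% = reference agonist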); settings: HEK293T RXRa-UAS-bla, beta-lactamase reporter, 18 h; 530 nm emission
[17] = molecular target: Retinoic acid receptor RXR-alpha (Homo sapiens) (UniProt P19793); test: as above
[18] = qHTS assay for small molecule activators of the p53 signaling pathway (AID 651743; active = well fitted activation curve with a large enough effect in the signal ratio, not every such curve was filed as active; the % refers to the signal ratio; note: series mostly up to about 92 µM; % of control where 0% means no effect); settings: HCT-116 p53RE-bla, beta-lactamase FRET ratio, 16 h; activation: stronger effect = higher value
Outline: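 Screen for p53 pathway agonists uses stably transfected p53RE-bla HCT-116 cells, 4,000 per well, treated 16 h at 37 C with compounds in DMSO.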

[19] = molecular target: Nuclear receptor subfamily 1 group I member 2 (Rattus norvegicus) (UniProt Q9R1A7); test: qHTS assay for small molecule activators of the rat pregnane X receptor (rPXR) signaling pathway (AID 651751; call rule not given here; note: 0% is about no effect); settings: rPXR reporter cells, luciferase (One-Glo), 24 h
Chain of Nuclear receptor subfamily 1 group I member 2 (Rattus norvegicus) (Q9R1A7 whole entry, looked up): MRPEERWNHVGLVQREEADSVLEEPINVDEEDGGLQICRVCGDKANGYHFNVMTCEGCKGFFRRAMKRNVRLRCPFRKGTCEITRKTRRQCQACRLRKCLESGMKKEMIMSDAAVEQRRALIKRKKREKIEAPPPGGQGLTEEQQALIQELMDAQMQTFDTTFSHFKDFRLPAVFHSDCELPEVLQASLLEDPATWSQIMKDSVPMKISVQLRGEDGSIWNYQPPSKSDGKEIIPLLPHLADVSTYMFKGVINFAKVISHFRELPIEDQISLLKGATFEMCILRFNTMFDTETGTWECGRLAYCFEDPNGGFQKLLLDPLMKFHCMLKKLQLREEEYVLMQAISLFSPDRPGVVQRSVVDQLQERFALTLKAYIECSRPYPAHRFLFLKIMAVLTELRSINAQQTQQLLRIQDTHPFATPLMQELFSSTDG

[20] = qHTS assay for small molecule agonists of the antioxidant response element (ARE) signaling pathway measured by Nrf2-dependant transcriptional activity (AID 720636; active = well fitted curve in the direction sought with a large enough effect in the repeat runs; an effect the other way counts as inactive or inconclusive;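 note: HepG2 cells with an ARE-driven luciferase reporter; % of control where 0% means no effect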)
Outline: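 Reporter gene assay, HepG2 ARE-luc: 16 hr compound, 37 C, 5% CO2; read-out luciferase luminescence.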

c1ccc(-c2ccc(-c3ccccc3)cc2)cc1
inactive: Potency [1] | outcome [2] | Potency [3] | outcome [4] | Potency [5] | max response [7] 1.88% | activity change % (negative = inhibition) [8] 2.31% | activation [9] 0.439% | activation [10] 6.5% | max response [11] -0.186% | max response [12] -5.82% | max response [13] -2.69% | Potency [14] | outcome [15]
-5.51%: max response [6]

O=[N+]([O-])c1ccc2c(c1)Cc1ccccc1-2
-11.5%: max response [16]
-2.02%: max response [6]
inactive: Potency [1] | Potency [3] | Potency [17] | Potency [5] | max response [7] -11.9% | activity change % (negative = inhibition) [8] -0.921% | activation [18] 4.31% | activation [9] -1.58% | activation [10] 0.842% | max response [11] -0.719% | max response [12] -13.8% | max response [13] -16.4% | Potency [14] | max response [19] 5.85% | outcome [15]

O=S(=O)(O)c1ccc(N=Nc2c(O)ccc3cc(S(=O)(=O)O)ccc23)cc1
inactive: Potency [1] | outcome [4] | Potency [17] | Potency [5] | max response [7] -6.14% | activity change % (negative = inhibition) [8] -13.9% | activation [9] -0.945% | activation [10] -1.77% | max response [11] -7.14% | Potency [20] | max response [12] -22.3% | max response [13] -13.8% | Potency [14] | max response [19] -7.92% | outcome [15]
-4.64%: max response [16]
-15.1%: max response [6]

C/C(=C\C(C)CC(C)CC(C)C)C1CC(=O)OC1=O (stereo not drawn)
-6.65%: max response [6]
inactive: Potency [1] | outcome [2] | outcome [4] | Potency [17] | Potency [5] | max response [7] 4.94% | activity change % (negative = inhibition) [8] 0.311% | activation [18] -3.07% | activation [9] -0.74% | activation [10] 1.33% | max response [11] -0.902% | Potency [20] | max response [12] -17.9% | max response [13] -7.26% | Potency [14] | max response [19] 3.67% | outcome [15]
7.08%: max response [16]

CCCCCCCC(=O)OC
14.7%: max response [16]
-15%: max response [6]
inactive: Potency [1] | outcome [2] | Potency [3] | outcome [4] | Potency [17] | Potency [5] | max response [7] -8.88% | activity change % (negative = inhibition) [8] 13.2% | activation [18] 3.63% | activation [9] -1.19% | activation [10] -2.72% | max response [11] -3.16% | max response [12] 0.0694% | max response [13] -6.4% | max response [19] 2.14% | outcome [15]

CCCC/C=C/CCCCO
-14.6%: max response [16]
-7.43%: max response [6]
inactive: Potency [1] | outcome [2] | Potency [3] | outcome [4] | Potency [17] | Potency [5] | max response [7] -16.5% | activity change % (negative = inhibition) [8] 0.772% | activation [10] -0.731% | max response [11] -1.7% | Potency [20] | max response [13] -11.8% | max response [19] -2.13% | outcome [15]

NN(c1ccccc1)c1ccccc1
-11.7%: max response [6]
inactive: Potency [1] | outcome [2] | Potency [3] | outcome [4] | Potency [17] | Potency [5] | max response [7] -14.4% | activity change % (negative = inhibition) [8] 4.53% | activation [18] -3.49% | activation [9] -2.86% | activation [10] 3.15% | max response [11] -1.16% | Potency [20] | max response [12] -7.4% | max response [13] -10.4% | Potency [14] | max response [19] 1.92%
-8.85%: max response [16]

COC(=O)c1ccc(C(=O)OC)cc1
-4.51%: max response [16]
-0.742%: max response [6]
inactive: Potency [1] | outcome [2] | Potency [3] | outcome [4] | Potency [17] | Potency [5] | max response [7] -16.3% | activation [18] -5.18% | activation [9] -0.624% | activation [10] 2.27% | max response [11] -0.437% | Potency [20] | max response [12] -4.69% | max response [13] -3.92% | Potency [14] | max response [19] 2.11%

CCC(C)(C)C1CCC(O)CC1 (stereo not drawn)
-12.5%: max response [16]
9.01%: max response [6]
inactive: Potency [1] | outcome [2] | Potency [3] | outcome [4] | Potency [17] | Potency [5] | max response [7] -29.4% | activity change % (negative = inhibition) [8] -5.82% | activation [18] 1.97% | activation [9] -0.533% | activation [10] -0.126% | max response [11] -0.406% | max response [12] -8.65% | max response [13] -3.71% | Potency [14] | max response [19] -1.01% | outcome [15]

COC(=O)c1cccc(C)c1S(=O)(=O)NC(=O)Nc1nc(OCC(F)(F)F)nc(N(C)C)n1
inactive: Potency [1] | outcome [2] | Potency [3] | outcome [4] | Potency [5] | max response [7] -20.9% | activity change % (negative = inhibition) [8] 11.3% | activation [9] 0.0138% | activation [10] 2.46% | max response [11] -1.42% | Potency [20] | max response [12] -9.65% | max response [13] -5.64% | Potency [14] | max response [19] -6.52% | outcome [15]
-7.48%: max response [6]

CN(C)C(=O)Nc1ccccc1
-0.672%: max response [6]
-10.1%: max response [16]
inactive: Potency [1] | outcome [2] | Potency [3] | outcome [4] | Potency [17] | Potency [5] | max response [7] -1.05% | activity change % (negative = inhibition) [8] -24.6% | activation [9] -1.78% | activation [10] 2.58% | max response [11] -2.12% | Potency [20] | max response [12] 1.07% | max response [13] 1.22% | Potency [14] | max response [19] 1.09% | outcome [15]

CC(=O)OC(C)(C)C1CC=C(C)CC1 (stereo not drawn)
-9.79%: max response [16]
inactive: Potency [1] | outcome [2] | Potency [3] | outcome [4] | Potency [17] | Potency [5] | max response [7] -1.89% | activity change % (negative = inhibition) [8] -6.17% | activation [18] -1.29% | activation [10] -2.57% | max response [11] -5.04% | Potency [20] | max response [12] -6.08% | max response [13] -11.3% | Potency [14] | max response [19] -1.76% | outcome [15]
-19.2%: max response [6]
